Structures can show the parent of a compound that is named as a salt.
tested on: LOC_OS02G08530-cb003; experiment: thermal shift delta Tm vs DMSO control; higher = stronger stabilization (binding); settings: 12.5 µM; protein concentration 2 µM
Summary of the method: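 Compounds dissolved in DMSO were added to purified rice kinase domain constructs, which had been expressed in E. coli, for differential scanning fluorimetry. Each well held 19.5 μl of 2 μM kinase in 100 mM potassium phosphate pH 7.5, 150 mM NaCl, 10% glycerol and 5 × SYPRO Orange. Fluorescence was followed from 25°C to 95°C at a rate of 0.05°C/s. Shifts in Boltzmann-fitted melting temperature are triplicate means relative to DMSO-only protein.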

In order of rising “thermal shift delta Tm” value:
1. CC#CC(=O)N1CC[C@@H](n2c(=O)n(-c3ccc(Oc4ccccc4)cc3)c3c(N)ncnc32)C1 [ONO-4059 (GS-4059) hydrochloride]  0.27 °C
2. Cc1cc(C(=O)NOCCO)c(Nc2ccc(I)cc2F)n(C)c1=O  0.29 °C
3. CN1CCN(c2ccc(-c3ccncc3-c3cc(F)c(O)c(F)c3)cc2)CC1  0.29 °C
4. CC(C)(CCCCCC(O)CCCCCC(C)(C)C(=O)O)C(=O)O  0.32 °C
5. Cc1cc(C(C)Nc2ccccc2)c2nc(N3CCOCC3)cc(=O)n2c1 (stereo not drawn)  0.37 °C
6. C[C@H](NC(=O)/C(C#N)=C/c1cccc(Br)n1)c1ccccc1  0.47 °C
7. COc1cc2ncnc(Oc3ccc(CC(=O)Nc4cnn(C(C)C)c4)cc3)c2cc1OC  0.53 °C
8. CN1C(=O)[C@@H](NC(=O)c2n[nH]c(Cc3ccccc3)n2)COc2ccccc21  0.55 °C
9. Cc1c(Cn2c(C)nc3c(C(=O)O)cc(N4CCOCC4)cc32)cccc1C(F)(F)F  0.55 °C
10. Nc1nccc(Oc2ccc3c(C(=O)Nc4cccc(C(F)(F)F)c4)cccc3c2)n1  0.59 °C
11. O=C(Nc1cnn2ccc(N3CCC[C@@H]3c3cc(F)ccc3F)nc12)N1CC[C@H](O)C1 [Larotrectinib (LOXO-101) sulfate]  0.6 °C
12. N[C@@H]1CCCN(c2c(/C=C3\SC(=O)NC3=O)cccc2-c2ccccc2)C1  0.62 °C
13. C=CC(=O)N[C@H]1CCOC[C@H]1Nc1ncc2cc(-c3c(Cl)c(OC)cc(OC)c3Cl)ccc2n1  0.62 °C
14. COc1cc(OC)c(C=C2C(=O)Nc3ccccc32)c(OC)c1  0.7 °C
15. Oc1c(F)cc(-c2cnccc2-c2ccc(N3CCOCC3)cc2)cc1F  0.7 °C
16. CCNC(=O)Nc1ccc(-c2nc3c(c(N4CCOC[C@@H]4C)n2)CCN(C2COC2)C3)cc1  0.71 °C
17. O=S(=O)(NCCNC/C=C/c1ccc(Br)cc1)c1cccc2cnccc12  0.72 °C
18. Cc1cc(Nc2cc(N)ncn2)c(=O)n2c1C(=O)NC21CCCCC1  0.72 °C
19. C[C@@H]1COC(Nc2ccc3ncnc(Nc4ccc(OCc5nccs5)c(Cl)c4)c3c2)=N1 [Varlitinib]  0.76 °C
20. Cc1ccc(-n2nc(C(C)(C)C)cc2NC(=O)NCc2cc(F)ccc2Oc2ccc3c(cnn3CCO)c2)cc1 [Pexmetinib (ARRY-614)]  0.78 °C
21. CC#CC(=O)N1CCC[C@H]1c1nc(-c2ccc(C(=O)Nc3ccccn3)cc2)c2c(N)nccn12 [Acalabrutinib (ACP-196)]  0.89 °C
22. Cc1ccc(-n2nc(C(C)(C)C)cc2NC(=O)Nc2ccc(OCCN3CCOCC3)c3ccccc23)cc1 [Doramapimod (BIRB 796)]  0.89 °C
23. CCc1cnn2c(NCc3ccc[n+]([O-])c3)cc(N3CCCC[C@H]3CCO)nc12  0.89 °C
24. Oc1cccc(-c2nc(N3CCOCC3)c3oc4ncccc4c3n2)c1  0.91 °C
25. Nc1nc(N)c2nc(-c3cccc(O)c3)c(-c3cccc(O)c3)nc2n1  0.91 °C
26. CC(C)(C#N)c1ccc(N2C(=O)OCc3cnc4ccc(-c5cnc6ccccc6c5)cc4c32)cc1  0.94 °C
27. COc1ccc(CC(=O)Nc2nc3c(s2)CCc2ccccc2-3)cc1OC  0.98 °C
28. Cc1ccccc1CN1C2=NCCN2C(=O)C2=C1CCN(Cc1ccccc1)C2 [TIC10 Analogue]  1.02 °C
29. CN1CCN(c2nc(C3=C(c4c[nH]c5ccccc45)C(=O)NC3=O)c3ccccc3n2)CC1 [Sotrastaurin]  1.16 °C
30. O=C1NC(=O)C(c2ccccc2[N+](=O)[O-])=C1Nc1ccc(O)c(Cl)c1  1.16 °C
31. CCn1c(N)c(C(=O)NC)c(=O)c2ccc(C#CC(C)(O)COC)nc21 (stereo not drawn)  1.25 °C
32. Cc1cc(F)c(Nc2ncnc3cc(OCc4ccccc4)ccc23)cc1O  1.46 °C
33. CCC(=O)Nc1cccc(Oc2nc(Nc3ccc(N4CCN(C)CC4)cc3OC)ncc2Cl)c1  1.46 °C
34. CC[C@@H]1C(=O)N(C)c2cnc(Nc3ccc(C(=O)NC4CCN(C)CC4)cc3OC)nc2N1C1CCCC1  1.93 °C
35. O=C(c1ccc(Nc2nccc(-c3cc4ccccc4s3)n2)cc1)N1CCC(N2CCCC2)CC1 [IKK-16 (IKK Inhibitor VII)]  2.32 °C
36. c1nc2c(NC3CCCCC3)nc(Nc3ccc(N4CCOCC4)cc3)nc2[nH]1 [Reversine]  4.69 °C
37. CCN(CC)CCNC(=O)c1c(C)[nH]c(/C=C2\C(=O)Nc3ccc(F)cc32)c1C [Sunitinib]  4.95 °C
38. CCCCNc1ncc2c(-c3ccc(CN4CCN(C)CC4)cc3)cn([C@H]3CC[C@H](O)CC3)c2n1  5.26 °C
